The list is not random: actives were taken first. Their share in the collection is about 21%.
Pf growth 96h – inhibits malaria parasite growth, 96 h. P. falciparum luciferase reporter growth, 96 h. Potency, µM (series often up to 28.7 µM), for inactives: at the highest dose activity change, negative = inhibition, hits mostly inhibitors. hit rate 6.9% among 320,000. AID 504834; active = well fitted inhibition curve with a large enough effect; inconclusive = small, poorly fitted or top-dose-only effect, or another doubt; inactive = no such curve, though single readings can be large or run the other way; also: potency is read from the fitted curve at half-maximal effect; % is scaled to controls: 0 for no effect and ±100 for the full control effect
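Luminescence readout: decreased luciferase signal marks inhibited growth of reporter-expressing P. falciparum in infected red cells (2% hematocrit, 0.05% parasitemia final), exposed to compound two generations (96 h, 37 C, 5% CO2).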
Pf growth 48h – inhibits P. falciparum growth in the first generation, 48 h; AID 504832; P. falciparum luciferase growth in erythrocytes, 48 h; hit rate 5.9% among 310,000; Potency, µM (doses to about 28.7 µM), for inactives: at the highest dose activity change, negative = inhibition, usual class: inhibitors; active = well fitted inhibition curve with a large enough effect; inconclusive = small, poorly fitted or top-dose-only effect, or another doubt; inactive = no such curve, though single readings can be large or run the other way; also: potency is read from the fitted curve at half-maximal effect; % is scaled to controls: 0 for no effect and ±100 for the full control effect
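Parasite viability was followed by luminescence of a genomically integrated firefly luciferase. Cultures held 0.1% parasitemia at 2% hematocrit (final), incubated under 5% CO2 at 37 C.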
Shiga inhibitor – blocks Shiga toxin action in Vero cells; hit rate 9.2% among 290,000; Vero cells, Shiga toxin protein synthesis inhibition reporter; inhibition, % at 38.7 µM; AID 2315; in the data active = inhibition mostly above about 28%, no sharp cut-off; inactive = mostly below about 43%; also: 0% is about no effect
SARS PLpro yeast – blocks SARS-CoV papain-like protease in a yeast assay; S. cerevisiae expressing SARS-CoV PLpro, growth rescue; Potency, µM (doses to about 32.9 µM), for the others: at the highest dose activity, positive = growth rescue, actives largely listed as activators; hit rate 0.19% among 330,000; AID 485353; also: potency is read from the fitted curve at half-maximal effect; 0% is about no effect; nearly all actives have a fitted effect of over 55% in size
CHX counter – counter-screen hit for Shiga toxin inhibitors, cycloheximide | cell reporter, cycloheximide protein synthesis inhibition counterscreen | hit rate 12% among 300,000 | max response, %; in the data active = max response mostly above about 13%, no sharp cut-off; inactive = mostly below about 14%; also: read at 38.3 µM for the half of the compounds with a filed dose; 0% is about no effect
NS1 function inh – blocks influenza NS1 protein function | Potency, µM (top dose mostly 46.1 µM), for the others: top-dose activity, positive = more growth | hit rate 0.4% among 270,000 | AID 2326; also: potency is read from the fitted curve at half-maximal effect; actives are rising curves; nearly all actives have a fitted effect of over 50% in size
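Compounds were scored for reversing the slow growth caused by influenza A NS1 in S. cerevisiae, measured by optical density at 600 nm. Assay medium contained 2% galactose at pH 6.0; NS1-free yeast of the same strain were the positive control.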
The depositor's hits bear a star; i = inactive; ? = inconclusive; . = no result given; [ ] = another dose, or the depositor's remark. Unless noted, calls follow the shape of the full dose curve.

SMILES	Pf growth 96h	Pf growth 48h	Shiga inhibitor	SARS PLpro yeast	CHX counter	NS1 function inh
CC(C)S(=O)(=O)c1csc(C(=O)Nc2ccc(F)cc2)c1N	328.3%	228.3%	53.5	-11.7%	41.9*	1.0%
CCCOC1CCCN(C(=O)c2cc(COc3ccc(-n4cncn4)cc3)on2)C1 (stereo unspecified)	-16.9%	?	62.6*	-0.3%	37.6*	-10.5%
OC(CN1CCN(C(c2ccccc2)c2ccccc2)CC1)c1ccccc1 (stereo unspecified)	?	9.28µM*	-6.8	2.4%	-1.4	-1.8%
COCc1ccc(C(=O)NC(C)c2cnn(-c3ccccc3C)c2C)o1 (stereo unspecified)	48.8%	-3.8%	21.1	0.0%	8.7	1.4%
Cc1cccc(-c2nc(Nc3ccc(N4CCOCC4)cc3)c3ccccc3n2)c1	?	9.28µM*	6.5	-48.3%	1.9	5.6%
Cc1ccccc1NC(=O)COc1ccc(Br)cc1CNCCCO	1.85µM*	?	8.9	0.8%	7.0	2.1%
CCOC(=O)C1CCCN(c2c(NCCN3CCCCC3C)c(=O)c2=O)C1 (stereo unspecified)	4.65µM*	-4.4%	-3.0	1.7%	-3.5	-6.2%
Fc1cccc(Cc2noc(CN3CCCCC3c3ccccn3)n2)c1 (stereo unspecified)	8.28µM*	-23.8%	82.3	0.6%	34.9*	3.5%
COc1ccc(C(=O)NC2CCCc3ccccc32)cc1Br (stereo unspecified)	?	?	22.1	-7.0%	-2.3	-48.8%
CN1C(=O)C(Cc2ccc(OCc3ccccc3)cc2)C(=O)N(C)C1=O	3.6%	9.2%[0.00184 µM]	67.1*	1.0%	37.7*	-35.2%
CCOC(=O)c1csc(COc2ccccc2Cl)n1	2.0%	36.6%	52.5*	1.1%	32.5*	-7.5%
CCCc1cc(=O)oc2cc(OCC(=O)NCCc3c[nH]c4ccccc34)ccc12	-11.1%	-23.0%	-2.3	0.4%	-0.5	-10.1%
CCOC(=O)N1CCN(C(=O)c2cnn(-c3ccccc3)c2NC(=O)c2ccccc2F)CC1	-15.0%	-19.8%	12.1	.	3.3	6.4%
Cc1nn(-c2ccccc2)c(N2CCCC2)c1/C=N/O	.	0.1%	-6.6	2.0%	-1.1	-0.2%
Cc1ccc2c(COC(=O)c3n[nH]c4ccccc34)cc(=O)oc2c1	-9.1%	79.6%	78.3*	?	31.6*	-0.9%
CCOC(=O)C1CCN(C(=O)c2[nH]c3ccc(OC)cc3c2C)CC1	8.2%	.	-6.5	1.3%	-2.0	-6.6%
Cn1ccsc1=NC(=O)c1cccc(OC(F)F)c1	109.0%	.	92.2*	-3.4%	45.2*	-5.5%
CCOC(=O)CSC1=NC(=O)CS1	30.6%	-17.2%	-6.1	-14.5%	-0.3	?
CCOC(=O)[C@@H]1[C@H]2COc3ccc(Br)cc3[C@@H]2N2C(=O)N(c3ccc(F)cc3)C(=O)[C@@]12C	.	.	.	7.7%	.	.
COc1ccc(NC(=O)COc2cccc(-n3cnnn3)c2)cc1	10.4µM*	29.2%	-9.1	0.4%	-4.0	2.3%
COc1cc(-c2n[nH]c(=S)n2-c2ccc(C)cc2)cc(OC)c1OC	22.2%	-38.7%	3.1	-6.5%	17.4*	1.0%
Oc1[nH]c2ccc(Br)cc2c1N=Nc1ccc(C(F)(F)F)cn1	9.28µM*	?	38.9	-6.6%	5.7	-13.4%
COc1ccc(OC)c(CN2CCN(C(=O)[C@@H](NC(=O)c3cccc(C)c3)C(C)C)CC2)c1	?	10.4µM*	.	2.4%	.	.
CCOc1ccc(NC(=S)NNc2ccnc3cc(Cl)ccc23)cc1	2.08µM*	?	-8.0	-1.1%	8.3	.
COc1cc(N)c(Cl)cc1C(=O)N[C@H]1CCN(CCCOc2ccc(F)cc2)C[C@H]1OC	4.65µM*	2.62µM*	.	.	.	.
SMILES	Pf growth 96h	Pf growth 48h	Shiga inhibitor	SARS PLpro yeast	CHX counter	NS1 function inh
Cc1ccc(S(=O)(=O)Nc2ccc(OCC(=O)N3CCOCC3)cc2)c(C)c1NS(C)(=O)=O	?	-16.6%	15.3	13.0%	-8.0	8.5%
C=CCN1C(=O)/C(=C\c2ccc(OC(=O)c3ccco3)c(OC)c2)SC1=S	?	-25.5%	41.3	-1.1%	26.8*	.
CSc1ccccc1OCc1cc(C(=O)N(C)Cc2ccc3nsnc3c2)no1	81.7%	31.4%	100.3*	-1.7%	52.3*	-8.2%
O=C(C[n+]1ccc2ccccc2c1)c1ccc(NC(=O)c2ccccc2)cc1	50.8%	13.1µM*	22.0	-0.4%	-4.0	3.8%
COc1ccccc1N1CCN(C(=O)C2CCC(Cn3c(=S)[nH]c4ccccc4c3=O)CC2)CC1 (stereo unspecified)	70.1%	10.4µM*	-11.4	4.0%	-3.1	-72.3%
O=C(CS(=O)(=O)c1ccccc1)N1CCCCC1	2.62µM*	10.3%	1.4	-3.2%	9.3	0.5%
OC(CNCCNc1ncccc1C(F)(F)F)Cn1ccc2ccccc21 (stereo unspecified)	1.85µM*	1.47µM*	-7.9	1.3%	-3.9	6.2%
COC(=O)c1cc(-c2ccc3ccccc3c2)[nH]c(=O)c1C#N	.	.	.	.	.	2.6%
Cc1ncc([N+](=O)[O-])n1CCN=[N+]=[N-]	.	.	.	.	.	0.0%
CCN(CC)c1ccc(C(=O)Nc2cccc(F)c2)cc1	25.0%	4.9%	42.1	-7.0%	27.8*	-118.9%
O=C(Nc1ccccc1OC(F)F)c1ccc(S(=O)(=O)N2CCCC2)cc1	?	?	.	-0.8%	.	.
COc1ccccc1CCC(=O)NNC(=O)c1cccs1	.	.	.	-13.4%	.	.
Cc1ccc(NC(=O)c2cc(S(=O)(=O)N3CCCCC3)c[nH]2)cc1C	?	-11.0%	-6.1	6.6%	-1.6	5.0%
O=C(Cn1ccc([N+](=O)[O-])n1)NCc1cccnc1	287.7%[5.75 µM]	-4.7%	-7.5	0.2%	2.7	.
Cc1ccc2nc(-c3ccc(NC(=O)COC(=O)c4ccco4)cc3)sc2c1	i	246.2%	79.9*	?	46.0*	6.6%
Fc1ccc2[nH]c3c(NCCN4CCOCC4)ncnc3c2c1	4.15µM*	3.29µM*	-2.2	-3.9%	-1.6	-9.6%
CCn1c(SCC(=O)Nc2ccccc2)nc2c1c(=O)n(C)c(=O)n2C	11.7µM*	12.2%	-1.9	-24.1%	0.9	4.4%
Cc1ccc(C(=O)N/C(=C\c2ccc(-c3ccccc3[N+](=O)[O-])o2)C(=O)NCCCN(C)C)cc1	5.22µM*	2.62µM*	15.0	1.9%	10.4	-5.4%
CSc1ccc(S(=O)(=O)Nc2ccc(OCC(=O)N3CCOCC3)cc2)cc1	-7.0%	-8.0%	-12.2	0.6%	-3.4	-2.9%
Cc1cnc(C(=O)N2CCCC(N3CCN(c4cccc(C(F)(F)F)c4)CC3)C2)cn1 (stereo unspecified)	?	?	-4.2	-8.8%	0.5	-22.6%

Screening data as filed in PubChem BioAssay.
